The test system of experiment [1] is Zika virus NS2B-NS3 protease (unlinked complex). The experiment in a line: Primary screen GU Rhodamine qHTS for Zika virus inhibitors: Unlinked NS2B-NS3 protease assay (AID 1347159). Note: nearly all actives have a fitted effect of over 60% in size. Note: potency is the fitted concentration of half-maximal effect. In a few lines: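 Noncovalent NS2B hydrophilic domain–NS3 protease domain complex (25 nM) preincubated 15 min at room temperature with compounds (up to 114 microM) in 10 mM Tris-HCl pH 8.0, 0.01% Tween 20; 1.5 microM Rhodamine110 substrate added, fluorescence change over 15 min fitted to Hill equation.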

Experiment [2] concerns Zika virus NS2B-NS3 protease (linked construct). As to the kind of experiment: Primary screen NINDS Rhodamine qHTS for Zika virus inhibitors (AID 1347160). Note: nearly all actives have a fitted effect of over 55% in size. Note: potency is the fitted concentration of half-maximal effect. In a few lines: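 Purified linked NS2B-NS3 protease (NS2B hydrophilic domain joined to NS3 protease by flexible linker), 25 nM in 10 mM Tris-HCl pH 8.0, 0.01% Tween 20. Compounds titrated, 15 min preincubation at room temperature; 1.5 microM Rhodamine110 substrate, FITC fluorescence change over 15 min.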

Experiment [3] is described as follows: Confirmatory screen NINDS Rhodamine qHTS for Zika virus inhibitors (AID 1347161).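 For activity change, negative = inhibition: series mostly up to about 110 µM; plate controls were no-inhibitor control for no effect and no-enzyme control for full effect.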 Note: nearly all actives have a fitted effect of over 60% in size. Note: potency is the fitted concentration of half-maximal effect. In a few lines:
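Each compound, titrated, sat 15 min with 25 nM linked protease before 1.5 microM Rhodamine110 substrate went in. Fluorescence gain over the next 15 min, in pH 8.0 Tris with Tween 20, gave Hill-fitted curves.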

Experiment [4] relates to Zika virus NS2B-NS3 protease (linked). The experiment in a line: 384 well plate NINDS AMC confirmatory qHTS for Zika virus inhibitors (AID 1347163). Note: potency is the fitted concentration of half-maximal effect; nearly all actives have a fitted effect of over 50% in size. The note with it: Recombinant NS2B-NS3 protease, Ac-VKTGKR-AMC fluorescence. In a few lines:
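Linked protease 5/30/60 nM final; cpds up to 1 mM final, ~15 min preinc. Substrate Ac-VKTGKR-AMC 30 microM final. RT, dark, 25 min; FI ex 355/em 460; normalized to no-enzyme/no-inhibitor ctrls.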

The subject of experiment [5] is Zika virus NS2B-NS3 protease (linked construct). The experiment in a line: 384 well plate NINDS Rhodamine confirmatory qHTS for Zika virus inhibitors (AID 1347164). Note: potency is the fitted concentration of half-maximal effect; nearly all actives have a fitted effect of over 65% in size. The note with it: rhodamine-110 peptide substrate fluorescence. In a few lines:
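Cleavage of Ac-LKRR-Rhodamine 110 (10 microM final) by linked protease (final 5, 30 or 60 nM) was followed as fluorescence at 485/538 nm after 25 min, room temperature, dark. Compounds preincubated ~15 min.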

Experiment [6] can be described thus: Vero cells viability qHTS for Zika virus inhibitors (AID 1347167). Note: % is set by controls: 0 for no effect and ±100 for the full control effect. In a few lines: (§1)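 Counter-screen for cytotoxicity of hits from NS2B-NS3 protease qHTS. Overnight-attached cells (2.5 x 10^5 cells/mL, DMEM/4% FBS) were dosed in titration, incubated 24 to 48 hours, then assayed by CellTiter Glo.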
A short description of experiment [7]: HepG2 cells viability qHTS for Zika virus inhibitors (AID 1347168). Note: % is set by controls: 0 for no effect and ±100 for the full control effect. In a few lines: as §1
Experiment [8] can be described thus: Tertiary RLuc qRT-PCR qHTS assay for Zika virus inhibitors (AID 1347169). Note: nearly all actives have a fitted effect of over 55% in size. Note: potency is the fitted concentration of half-maximal effect. The text has this:
Avindra Nath, Ph.D., National Institute of Neurological Disorders and Stroke (NINDS), Bethesda, MD
Radhakrishnan Padmanabhan, Ph.D., Georgetown University (GU), Washington D.C.
Zika Virus causes congenital defects, including microcephaly and is associated with Guillain-Barre syndrome, eningoencephalitis and myelitis in infected adult. […] Using a target-based approach, we hope to establish a screening paradigm to uncover novel, cell-active NS2B-NS3 protease (Zika Virus) specific inhibitors from NCATS' collection of small molecules using qHTS.
Four assay panel was created to identify potential Zika Virus inhibitors. Namely, (1) GU unlinked NS2B-NS3 AMC tagged protease qHTS, (2) GU unlinked NS2B-NS3 Rhodamine tagged protease qHTS, (3) NINDS linked NS2B-NS3 AMC tagged protease qHTS, (4) NINDS linked NS2B-NS3 Rhodamine tagged protease qHTS. Identified inhibitors were re-acquired and tested against secondary confirmatory, orthogonal, and counterscreens to exclude nonspecific inhibition.
Early Translation Branch (ETB)
National Center for Advancing Translational Sciences (NCATS), Rockville, MD
National Institute of Health (NIH), Bethesda, Maryland
1536-well recombinant virus ZIKV-RLuc (Cambodian) Assay:
For a follow-up assay, we adapted a high throughput orthogonal assay in 1536-well plate format to use the recombinant virus ZIKV-RLuc, in Vero cells. Briefly, three microL of Vero cells derived from a green monkey cell line, were dispensed Multidrop Dispenser into a solid bottom white 1,536-well plate at a concentration of 1,000 cells per well. The plate was incubated overnight in a CO2 incubator at 37 degrees C. Compounds were delivered as a 23 nL DMSO solution by Kalypsys pintool transfer. Following compound transfer, 2 microL of ZIKV-RLuc was added at an MOI of 1-2 and incubated in a CO2 incubator for 48-72 hrs at 37 degrees C. After sufficient incubation of infected cells in test plates, live cell Renilla luciferase substrate (Promega) was added. The luminescence signal was measured after 1-1.5 hrs exposure to substrate in ViewLux reader.

Experiment [9] can be described thus: qHTS to identify inhibitors of the type 1 interferon - major histocompatibility complex class I in skeletal muscle: primary screen against the NCATS Pharmaceutical Collection (AID 1347407).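 Note: luminescence of HiBiT knocked into endogenous HLA-B as interferon-induced MHC class I level; % is set by controls: 0 for no effect and ±100 for the full control effect.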 In a few lines: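 A qHTS format is used: 8-point, 1:5 compound series with 46 uM top final concentration, applied alongside 4 ng/ml IFN-beta to HLA-B*08:01-HiBiT knock-in myoblasts. Luminescence is measured after 24 h treatment.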

Experiment [10] is described as follows: qHTS to identify inhibitors of the type 1 interferon - major histocompatibility complex class I in skeletal muscle: primary screen against the NCATS LOPAC collection (AID 1347405).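 Note: lytic HiBiT luminescence reporting HLA-B protein level; % is set by controls: 0 for no effect and ±100 for the full control effect.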 In a few lines:
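Cells: C25cl48 human myoblasts, HiBiT-tagged HLA-B*08:01, stimulated with IFN-beta 4.0 ng/ml. Compounds are titrated 1:4.3 over 7 points from 46 uM final and incubated 24 hrs; endogenous MHC class I is quantified by HiBiT lytic luminescence.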

Our source for the Potency, outcome and activity change, negative = inhibition values is PubChem BioAssay (NCATS).

Several values for one entry are separate records, joined by “and”; a condition that tells them apart may be missing. Equal values may be shown once. Inconclusive results are not listed. Activity calls are given as the source filed them. Calls come from the whole dose curve; as a rule, active = well fitted curve in the direction sought with a large enough effect; inconclusive = small, poorly fitted or top-dose-only effect, or another doubt; inactive = no such curve, though single readings can be large; an effect the other way counts as inactive or inconclusive.

Regarding `O=C(O)Cc1cc(I)c(Oc2ccc(O)c(I)c2)c(I)c1`, the Potency is 7.08 µM (active) in [1]; 3.16 µM (active) in experiment [2]; 2.21 µM (active) and 7.94 µM (active) in experiment [3]; 2.82 µM (active) in experiment [4]; 3.16 µM (active) in experiment [5]. Also, the molecule was called inactive in experiment [6] and in experiment [7]. For the same molecule, the activity change, negative = inhibition in [8] is 45.7% [at 0.566 µM] (inactive).
Take `O=C(OCc1ccccc1)c1ccc(O)cc1`: in [9], the outcome was inactive.
On the same count and under the same terms, next, `Nc1ccc(N=Nc2ccccc2)c(N)n1`: “inactive”.
For the molecule `CC(=O)Nc1ccc(NC(=S)NC(=O)c2ccc(C(C)(C)C)cc2)cc1`, the Potency result in experiment [1] and in experiment [2] was “inactive” throughout.
Turning to `CC(=O)Oc1cccc2c1C(=O)c1c(OC(C)=O)cc(C(=O)O)cc1C2=O`, the call in experiment [9] was inactive.
Still for that read-out and setting: next, `O=C1c2ccccc2C(=O)c2c1ccc(O)c2O`: “inactive”.
Take `CCN(CC)CCOCCOC(=O)C(CC)(CC)c1ccccc1`: the Potency result in [1] and in [2] was “inactive” throughout.
Turning to `Oc1ccc(/C=C/c2cc(O)cc(O)c2)cc1`, the result in experiment [10] and in experiment [9] was inactive.
On to `CC1(C)C(\C=C/C=C\C=C/C=C2/N(CCCCS(=O)(=O)O)c3ccc4ccccc4c3C2(C)C)=[N+](CCCCS(=O)(=O)[O-])c2ccc3ccccc3c21`, for which the Potency was 5.62 µM (active) in [3], 39.8 µM (active) in experiment [4] and 4.47 µM (active) in experiment [5].
Consider `COc1ccc2nc(NC(=O)Nc3ccccc3)sc2c1`, for which the result in experiment [9] was inactive.
Consider `C/C(=C\C(=O)OCCCCCCCCC(=O)O)C[C@@H]1OC[C@H](C[C@@H]2O[C@H]2[C@@H](C)[C@H](C)O)[C@@H](O)[C@H]1O`, for which the Potency result in [1] and in [2] was “inactive” in each case.
On to `C[C@]12CC[C@@H]3c4ccc(OC(=O)c5ccccc5)cc4CC[C@H]3[C@@H]1CC[C@@H]2O`, for which the Potency result in experiment [2] was “inactive”.
As to `C=C1[C@H](CO)[C@@H](O)C[C@@H]1n1cnc2c(=O)[nH]c(N)nc21`, the Potency result in experiment [1] and in experiment [2] was “inactive” each time.
For the molecule `CC(C)(C)c1ccc(CN2CCN(C(c3ccccc3)c3ccc(Cl)cc3)CC2)cc1` (stereo not drawn), the Potency result in experiment [1] and in experiment [2] was “inactive” in each case.
As to `O=C(O)CCC(=O)c1ccc(-c2ccccc2)cc1`, the call in experiment [9] was inactive.
Turning to `C[C@H]1O[C@@H](O[C@H]2[C@@H](O)C[C@H](O[C@H]3[C@@H](O)C[C@H](O[C@H]4CC[C@@]5(C)[C@H](CC[C@@H]6[C@@H]5C[C@@H](O)[C@]5(C)[C@@H](C7=CC(=O)OC7)CC[C@]65O)C4)O[C@@H]3C)O[C@@H]2C)C[C@H](O)[C@@H]1O`, the Potency result in experiment [1] and in [2] was “inactive” in each case. In addition, the molecule was classed as inactive in [6]. Also, in experiment [8], the Potency is 0.38 µM (active).
Turning to `CN(C)CCCSc1ccccc1NC(=O)/C=C/c1ccccc1`, the result in experiment [9] was inactive.
As to `Cc1cc(-c2ccc(N=Nc3ccc4c(S(=O)(=O)O)cc(S(=O)(=O)O)c(N)c4c3O)c(C)c2)ccc1N=Nc1ccc2c(S(=O)(=O)O)cc(S(=O)(=O)O)c(N)c2c1O`, the Potency in [4] was 5.62 µM (active); in experiment [5], 8.91 µM (active). In addition, the Potency entry in experiment [8] was “inactive”.
On to `Cc1cc(-c2ccc(N=Nc3c(S(=O)(=O)O)cc4cc(S(=O)(=O)O)cc(N)c4c3O)c(C)c2)ccc1N=Nc1c(S(=O)(=O)O)cc2cc(S(=O)(=O)O)cc(N)c2c1O`, for which the Potency in experiment [3] was 2.24 µM (active); in experiment [4], 20 µM (active); in experiment [5] it was 7.94 µM (active). The Potency entry in [8] is “inactive”.
Regarding `COc1ccc(C[C@H](C)NC[C@@H](O)c2ccc(O)c(NC=O)c2)cc1`, the Potency entry in experiment [1] and in experiment [2] was “inactive” throughout.
On to `N[C@@H](Cc1cc(I)c(Oc2ccc(O)c(I)c2)c(I)c1)C(=O)O`, for which, in experiment [1], the Potency is 14.1 µM (active). Besides, the Potency result in [3] is “inactive”. Further, in [8], the activity change, negative = inhibition was 35% [at 3.57 µM] (inactive).
Take `CC(C)(C)CC(C)(C)c1cc(Cc2cc(C(C)(C)CC(C)(C)C)cc(-n3nc4ccccc4n3)c2O)c(O)c(-n2nc3ccccc3n2)c1`: in experiment [3], the Potency entry is “inactive”. Also, the activity change, negative = inhibition in experiment [8] was -2.91% [at 1.74 µM] (inactive).
`CO[C@H]1C[C@H](O[C@@H]2/C(C)=C/C[C@@H]3C[C@@H](C[C@]4(CC[C@H](C)[C@@H](C5CCCCC5)O4)O3)OC(=O)[C@@H]3C=C(C)/C(=N/O)[C@H]4OC/C(=C\C=C\[C@@H]2C)[C@]43O)O[C@@H](C)[C@@H]1O`: the Potency result in experiment [3] and in [8] was “inactive” each time. The outcome in [6] and in experiment [7] was inactive.
For the molecule `CC1CC(OC(=O)C(O)c2ccccc2)CC(C)(C)C1` (stereo not drawn), in [2], the Potency result was “inactive”.
As to `C=C1CC[C@H](O)CC1=C/C=C1\CCC[C@]2(C)[C@@H]([C@H](C)/C=C/[C@H](C)C(C)C)CC[C@@H]12`, the Potency in [1] is 11.2 µM (active); in experiment [2], 12.6 µM (active).
Take `CO[C@H]1C[C@@H]2CC[C@@H](C)[C@@](O)(O2)C(=O)C(=O)N2CCCC[C@H]2C(=O)O[C@H]([C@H](C)C[C@@H]2CC[C@@H](OC(=O)C(C)(CO)CO)[C@H](OC)C2)CC(=O)[C@H](C)/C=C(\C)[C@@H](O)[C@@H](OC)C(=O)[C@H](C)C[C@H](C)/C=C/C=C/C=C/1C`: the Potency result in [1] and in experiment [2] was “inactive” in each case.
